Myeloid diff MLP: compounds promoting myeloid differentiation; ER-HoxA9 myeloid progenitors, lysozyme-GFP differentiation, flow cytometry; calls only at 10 µM; actives 1% (n = 360,000);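 active means normalized GFP-positive differentiation at or above the plate's own cutoff, the solvent-only control mean plus 3 SD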;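 further: cells exposed to compound for four days before flow analysis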
NOD2 RIPK2 PPI: blocks binding of human NOD2 to RIPK2 | actives 0.38% (n = 360,000) | O43353 | inhibition, % at 4.98 µM | CHO BLA complementation NOD2-RIPK2, CCF4 ratio; in the data active means inhibition above about 21%
Target sequence (O43353 whole entry, looked up): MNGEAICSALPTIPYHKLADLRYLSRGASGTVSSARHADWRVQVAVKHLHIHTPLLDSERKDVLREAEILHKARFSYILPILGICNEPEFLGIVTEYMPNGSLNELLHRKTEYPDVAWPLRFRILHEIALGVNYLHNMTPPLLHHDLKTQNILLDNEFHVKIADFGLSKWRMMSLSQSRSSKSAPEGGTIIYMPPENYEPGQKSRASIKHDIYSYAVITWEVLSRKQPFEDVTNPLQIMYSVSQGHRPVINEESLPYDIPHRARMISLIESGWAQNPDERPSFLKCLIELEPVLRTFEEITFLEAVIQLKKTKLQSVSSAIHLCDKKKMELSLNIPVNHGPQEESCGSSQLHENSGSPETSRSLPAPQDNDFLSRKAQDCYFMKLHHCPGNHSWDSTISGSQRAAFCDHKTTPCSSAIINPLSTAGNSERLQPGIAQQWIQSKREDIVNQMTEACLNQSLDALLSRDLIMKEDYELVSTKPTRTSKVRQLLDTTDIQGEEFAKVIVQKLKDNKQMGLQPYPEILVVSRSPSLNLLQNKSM
TLR9-MyD88 inh: blocks human TLR9 binding to MyD88 | CHO BLA complementation TLR9-MyD88, CCF4 FRET ratio | AID 504734 | actives 0.21% (n = 340,000) | inhibition, % at 4.98 µM | Q9NR96+Q99836;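 active means inhibition above the mean over all tested compounds plus 3 SD, cut at about 21% in these data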
TLR4-MyD88 BLA: inhibitors of human TLR4-MyD88 binding. inhibition, % at 8.4 µM. actives 0.18% (n = 200,000). HeLa CL3-4 TLR4/MyD88 BLA complementation, FRET ratio. AID 861. O00206+Q99836; in the data active means inhibition above about 25%
Myeloid diff CP1: compounds promoting myeloid differentiation | calls only | shares compounds with Myeloid diff MLP | actives 2% (n = 2,300) | ER-HoxA9 myeloid progenitors, GFP/Mac1 double-positive flow;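 active means share of green or green-and-red cells above 9 and 9% in run 1 or 4 and 3% in run 2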
GFP autofluor: counter-screen for myeloid differentiation promoters: compound fluorescence | shares compounds with Myeloid diff MLP | ER-HoxA9 myeloid progenitors, no estrogen, GFP autofluorescence flow cytometry; vehicle wells 0%, positive control 100% | fluorescence response, % (no concentration beside the values) | actives 7.4% (n = 2,300) | AID 651707;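 active means over 5% cells positive for green fluorescent reporter, or over 2% positive for both it and APC stain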
Numbers stand for hits; . = inactive; / = no result shown; + = active, no number. Shown are actives, neighbours in structure and some others; about 1.5% of the full set was active somewhere.

SMILES	Myeloid diff MLP	NOD2 RIPK2 PPI	TLR9-MyD88 inh	TLR4-MyD88 BLA	Myeloid diff CP1	GFP autofluor
CN(C)S(=O)(=O)Oc1ccsc1C(=O)Nc1cccc(Cl)c1Cl	.	.	.	.	.	.
O=C(CCC(=O)N1CCOc2ccc(Cl)cc21)NCCCN1CCN(c2ccccc2F)CC1	.	.	.	/	.	.
CN1CCN(S(=O)(=O)c2ccc(NC(=S)NC(=O)c3ccccc3)cc2)CC1	+	.	.	.	.	.
CC(=O)c1c(NC(=O)c2ccccc2)[nH]c(-c2ccccc2)nc1=S	+	.	.	.	.	4.9
C=CCCC(=O)N1C[C@@H](CO)[C@@H](NC)C[C@H]1c1ccccc1Br	.	.	/	/	/	/
O=C(O)c1cccc(S(=O)(=O)NCC2COc3ccccc3O2)c1 (stereo not given)	.	.	.	/	.	.
CCc1c(C2CC2)ncn1Cc1cccc(-c2ccccc2)c1	.	.	/	/	/	/
Cc1noc(C)c1C(=O)N1CCCC(C)(C(=O)NS(=O)(=O)C2CC2)C1 (stereo not given)	.	.	/	/	/	/
CC(C)N1C(=O)c2ccccc2NC(=O)C1C(=O)NC1CC1 (stereo not given)	.	.	/	/	/	/
Cc1ccc2nc(/C(C#N)=C/c3ccccc3C(=O)O)[nH]c2c1	.	.	.	/	/	/
O=C(Nc1cccc(NC(=O)c2ccc(Br)o2)n1)c1ccc(Br)o1	.	.	.	.	/	/
COc1cccc(N2CCN(C(=O)c3ccc(OC)c(S(=O)(=O)NC4CC4)c3)CC2)c1	.	.	.	/	/	/
Cc1ccc(S(=O)(=O)CCSc2nc(C)cc(C)c2C#N)cc1	+	.	.	.	.	.
CC1CCN(c2ccc3c(c2)S(=O)(=O)c2cccc(C(=O)NC4CCCCC4)c2C3=O)CC1	+	.	.	/	.	.
CCOC(=O)c1ccc(CSc2ncn[nH]2)o1	.	.	.	.	.	.
Cc1cc(C)c(S(=O)(=O)NNC(=O)C2CCN(Cc3ccccc3)CC2)c(C)c1	.	.	.	.	.	87
COc1cccc(C(=O)Nc2ccc(F)cc2F)c1	.	.	.	.	.	.
CCOC(=O)N1CCN(S(=O)(=O)c2ccc(C(=O)Nc3sc4c(c3C(N)=O)CCN(CC)C4)cc2)CC1	.	.	.	/	/	/
Cc1ccc(-n2nnnc2C(=Cc2ccc(N(C)C)cc2)c2nnnn2-c2ccc(C)cc2)cc1	+	.	.	.	.	.
Cc1ccccc1C(=O)Nc1ccc2c(C#N)c3nc4ccccc4nc3n2c1	+	.	.	.	.	2.3
Cc1ccc(C(=O)NNC(=O)CSc2nnc(CNc3ccc(F)cc3)n2C)cc1	/	/	/	.	/	/
COc1ccccc1-c1nc(=S)c(C(C)=O)c(C)[nH]1	.	.	/	/	/	/
NNC(=O)c1csc(-c2ccccc2)n1	+	.	.	/	.	.
COc1ccc(NC(=O)C2CCC(=O)N2)cc1 (stereo not given)	.	.	.	.	.	.
Cc1cc(/C=C2\SC(=S)N(C)C2=O)c(C)n1-c1ccc(O)cc1	.	.	.	/	/	/
SMILES	Myeloid diff MLP	NOD2 RIPK2 PPI	TLR9-MyD88 inh	TLR4-MyD88 BLA	Myeloid diff CP1	GFP autofluor
CC/C(=N/NC(=O)c1ccc2c(c1)OCO2)c1ccccc1O	.	.	.	/	.	.
Cc1nc(N2CCc3ccccc3C2)[nH]c(=O)c1Cc1ccccc1	.	.	.	.	/	/
Cc1ccccc1C(=O)Nc1nnc(S(=O)(=O)N2CCCCCC2)s1	.	.	.	/	.	.
O=C(O)c1ccc(Nc2cc(Cl)c3nonc3c2[N+](=O)[O-])cc1	.	.	.	.	/	/
c1ccc(-n2cc(CN3CCC(N4CCOCC4)CC3)c(-c3ccc4c(c3)OCO4)n2)cc1	+	.	.	.	.	.
COc1ccc(C(=O)C(C)[n+]2ccc(C)c3ccccc32)cc1[N+](=O)[O-] (stereo not given)	+	.	.	/	.	.
CC1(C(=O)Nc2ccc3c(c2)OCCO3)CN(S(C)(=O)=O)CC(=O)N1CCc1c[nH]c2ccccc12 (stereo not given)	.	.	/	/	/	/
CN1C(=S)N(c2cccnc2)C(=O)/C1=C\c1ccc(N(C)C)cc1	+	.	.	.	.	.
CC(NCCCOc1cccc2ccccc12)c1ccccc1 (stereo not given)	.	.	.	/	/	/
COc1ccccc1NC(=O)N1CCN(c2ccccc2F)CC1	.	.	.	.	.	.
Cc1ccc(NC(=S)NCC23C=CC(O2)C2C(=O)N(c4ccc(C)cc4)C(=O)C23)cc1 (stereo not given)	.	.	.	.	/	/
CNCC[C@H](Oc1cccc2ccccc12)c1cccs1	.	.	.	/	.	.
CCC(CO)Oc1cc(NCc2ccc(Cl)cc2)c2ncn(C(C)C)c2c1 (stereo not given)	.	.	.	/	.	.
COCCNC(=O)C1(C)CCCN(C(=O)c2cc(F)cc(F)c2)C1 (stereo not given)	.	.	/	/	/	/
COc1ccc(-n2c(C)cc(/C=C3\SC(=S)N(Cc4ccco4)C3=O)c2C)cc1	+	.	.	.	+	.
COc1ccc(/C=C2/SC(=S)N(CCC(=O)N3CCN(C)CC3)C2=O)cc1	.	.	.	/	/	/
COc1ccc(NC(=O)C2c3ccccc3OCC(=O)N2Cc2cccnc2)cc1 (stereo not given)	.	.	/	/	/	/
CC1CC(C)CN(C(=O)COC(=O)c2cccc(S(=O)(=O)N(C)c3ccccc3)c2)C1 (stereo not given)	.	.	.	/	/	/
CC1CCCCC1NC(=O)CSc1nc2ccccc2c(=O)n1Cc1ccco1 (stereo not given)	+	.	.	/	.	.
COC(=O)CN1C(=O)C2(OCCCO2)c2cc(Br)ccc21	.	.	.	.	.	.
Cc1cc(C(=O)Nc2nccs2)c2cc(F)ccc2n1	.	.	.	/	.	.
COc1cc(OC)c2c(-c3ccccc3)cc(=O)oc2c1C(CCN1CCCC(C)C1)c1ccc2c(c1)OCO2 (stereo not given)	.	.	.	/	.	.
Cc1cc2c(cc1C)-n1nnnc1C(N1CCN(c3ccccn3)CC1)C(c1ccc3c(c1)OCO3)=N2 (stereo not given)	.	.	/	/	/	/
CCN(CC)CCOc1cc2c(nn1)Oc1ccccc1N2C	.	.	.	.	.	.
C1CCCCCC(NCCN2CCNCC2)CCCCC1	+	.	.	/	.	.
Cn1nc(C2CC2)cc1NC(=O)C1(C)CCN1C(=O)CCc1ccccc1 (stereo not given)	.	.	/	/	/	/
CC(=O)c1c(C)[nH]c(-c2ccccc2)nc1=S	.	.	.	/	.	.
COc1cccc(C(=O)NC(=S)Nc2ccc3c4c(cccc24)CC3)c1	+	.	.	.	.	.
NC(=S)N/N=C/c1ccc(-c2ccc([N+](=O)[O-])cc2)o1	.	.	.	.	.	.
COCC(=O)N(C)C[C@H]1N[C@@](Cc2ccccc2)(C(=O)OC)[C@H]2C(=O)N(Cc3ccccc3)C(=O)[C@@H]12	.	.	.	/	/	/

Screens (PubChem)
